Screens deposited in PubChem BioAssay by National Center for Advancing Translational Sciences (NCATS).
GLP-1R inv ag: inverse agonists of human GLP-1 receptor | HEK293 GLP-1R CRE-luciferase, luminescence, 24 h; GLP-1R form is constitutively active | hit rate 1.6% among 410,000 | P43220 | Potency, µM (top dose mostly 38.3 µM), usual class: inhibitors | AID 624417; also: nearly all actives have a fitted effect of over 55% in size
Target sequence (P43220 whole entry, looked up): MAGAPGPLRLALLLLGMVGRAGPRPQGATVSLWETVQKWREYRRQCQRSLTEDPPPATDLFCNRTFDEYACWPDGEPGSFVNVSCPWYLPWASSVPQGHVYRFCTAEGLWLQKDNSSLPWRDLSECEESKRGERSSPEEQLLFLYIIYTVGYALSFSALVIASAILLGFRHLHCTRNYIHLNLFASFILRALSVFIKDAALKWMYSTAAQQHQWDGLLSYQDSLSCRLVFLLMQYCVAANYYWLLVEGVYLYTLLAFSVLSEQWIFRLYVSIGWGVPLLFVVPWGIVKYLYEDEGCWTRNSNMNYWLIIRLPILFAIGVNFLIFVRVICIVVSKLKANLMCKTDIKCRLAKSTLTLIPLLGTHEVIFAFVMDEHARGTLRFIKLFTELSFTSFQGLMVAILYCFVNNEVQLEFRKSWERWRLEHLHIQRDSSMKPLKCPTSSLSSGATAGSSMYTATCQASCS
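Readout was luciferase luminescence, measured 12 min after detection reagent at room temperature. Beforehand, GLP-1R reporter HEK293 cells had sat 12 h, then received compounds for 24 hr at 37 deg C.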
LDHA block: LDHA (human) enzyme inhibition. purified LDHA, NADH/diaphorase-resazurin fluorescence; hits give low values. activity change, % (values are at about 110 or 230 µM). hit rate 0.15% among 480,000; in the data active = activity change below about -30%; inconclusive = mostly about -25% to -30%
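LDH5 2 nM; NADH 0.06 mM, pyruvate 0.2 mM; 200 mM Tris pH 7.4, EDTA, Tween-20; 5 min RT. Detection: diaphorase 0.133 mg/mL + resazurin 37 µM, fluorescence ex540/em590 at 0 and 20 min; normalized to enzyme-free and DMSO wells.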
GLP-1R agonist: GLP-1 receptor (human) agonism; HEK293 GLP-1R CRE-luciferase, luminescence, 4-6 h; cells express a hypersensitive GLP-1R form; Potency, µM (series often up to 45.6 µM), usual class: activators; hit rate 0.007% among 380,000
ClpP mod: qHTS Assay for Activators of ClpP | ATP-dependent Clp protease proteolytic subunit (Bacillus subtilis (strain 168)), P80244 | purified B. subtilis ClpP, FRET peptide cleavage, 20 min | Potency, µM (doses to about 57.5 µM) | hit rate 1.9% among 340,000 | AID 651965, 2013; active = well fitted falling curve with a large enough effect; inconclusive = small, poorly fitted or top-dose-only effect; inactive = no such curve, though single readings can be large or run the other way; also: the source files actives as falling curves though it sought activators and does not explain the sign; nearly all actives have a fitted effect of over 65% in size
Target sequence (P80244 whole entry, looked up): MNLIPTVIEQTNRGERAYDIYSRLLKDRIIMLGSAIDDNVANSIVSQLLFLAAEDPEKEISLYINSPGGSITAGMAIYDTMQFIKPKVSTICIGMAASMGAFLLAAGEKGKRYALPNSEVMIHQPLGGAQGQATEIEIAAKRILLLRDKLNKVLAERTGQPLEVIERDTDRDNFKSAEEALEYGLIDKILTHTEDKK
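ClpP 10 microg/mL final, pH 8 Tris/KCl buffer with BSA, glycerol, Tween-20; compound pinned in; FRET-FV substrate; RT 20 min; Ex320/Em430; ΔFRET vs ADEP 5.8 microM, DMSO, no enzyme.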
p53 reactivation: mutant p53 re-activation in reporter cells; H1299 p53-A138V BP100-luciferase reporter, luminescence, 24 h; Potency, µM (titrated, usually from 92.2 µM), actives largely listed as activators; hit rate 0.063% among 320,000; AID 504706; also: nearly all actives have a fitted effect of over 45% in size
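H1299 (p53-null), stable ts p53-A138V + BP100-Luc; 1000 cells/well, Opti-MEM/10% FBS; cpd 4 pt, 1:5; 24 h, 37 deg C, 5% CO2; detection reagent 10 min RT; luminescence.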
HEK293 tox: cytotoxicity in counter-screen for GLP-1R inverse agonists; HEK293 cAMP-luciferase reporter cells, luminescence, 24 h; Potency, µM (highest dose often 38.3 µM), usual class: inhibitors; hit rate 0.13% among 410,000; AID 624418;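 also: loss of luciferase light is scored as toxicity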
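Cells in DMEM/10% Nu serum/1% pen-strep, 1536-well format. Pre-incubated 12 h, dosed with 23 nL compound, incubated a further 24 h. Luciferase detection, 12 min at room temp, luminescence.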
A number is an active result; – = inactive; ? = inconclusive; · = no result shown. Compounds with a hit are over-represented: about 2.9% of the library has one in this group of screens. Unless noted, calls follow the shape of the dose curve; as a rule, active = well fitted curve in the direction sought with a large enough effect; inconclusive = small, poorly fitted or top-dose-only effect, or another doubt; inactive = no such curve, though single readings can be large; an effect the other way counts as inactive or inconclusive.

SMILES | GLP-1R inv ag | LDHA block | GLP-1R agonist | ClpP mod | p53 reactivation | HEK293 tox
COC(=O)c1cccc(NC(=O)c2cc3sccc3n2C)c1 | – | – | – | – | – | –
COc1ccc(-n2c(C)cc(=O)c3c2CC(C)(C)CC3=O)cc1 | – | – | – | – | – | –
COC(=O)c1[nH]c2cc(C)ccc2c1NC(=O)CN1CCN(c2ccccc2OC)CC1 | 3.2µM | – | – | – | – | –
CCOC(=O)C1(CCc2ccccc2)CCN(Cc2nccn2CC)CC1 | ? | – | – | · | – | 8.9µM
O=C(/C=C/Nc1ccccc1)c1ccc(Cl)cc1Cl | 11µM | – | – | – | · | –
CCc1ccc(NC(=O)Cn2c(=O)n(CCC(=O)N3CCc4ccccc4C3)c(=O)c3ccccc32)cc1 | – | – | – | – | · | –
CCOc1c(OC)ccc2c3c(c(=O)oc12)CCCC3 | – | – | ? | ? | – | –
c1ccc(CN2CCN(c3nc(-c4ccccc4)nc4ccccc34)CC2)cc1 | 3.5µM | – | – | – | – | –
Cc1ccc(S(=O)(=O)N2CCCCC2)cc1NC(=O)CNC(C)c1ccc(Cl)c(Cl)c1 (centres undefined) | 2.8µM | – | – | – | – | –
Cc1cccc(C)c1Nc1c(-c2cccs2)nc2ncccn12 | – | – | – | – | · | –
COc1ccc(/C=C(/C(=O)c2ccc(Cl)cc2Cl)n2cncn2)cc1 | ? | – | – | – | – | –
O=C(NC1CCCCC1)N1CCN(C(c2ccccc2)c2ccccc2)CC1 | 4µM | – | – | – | – | –
Cc1ccc(CNC(=O)C2CCCN(c3nc4ccccc4n4cccc34)C2)cc1 (centres undefined) | – | – | · | 22µM | · | –
Cc1cc([N+](=O)[O-])cc2c1NC(=O)C2(O)N1CCCC(C)C1 (centres undefined) | – | – | – | – | – | ?
COc1ccc(C(=O)Nc2ccccc2C(=O)NCC2CCCO2)cc1 (centres undefined) | – | – | – | – | – | –
O=C(Nc1ccc(Oc2ccccc2)nc1)C1CCN(Cc2ccccc2)CC1 | 11µM | – | – | – | ? | –
CC1(C)Cc2c(cnn2-c2ccc(F)cc2)C(NC(=O)C2CCC2)C1 (centres undefined) | – | – | – | – | – | –
CC(=O)N1N=C(c2ccc(Br)cc2)CC1c1cn(C)c2ccccc12 (centres undefined) | ? | – | – | 28µM | – | –
CC(C)(c1ccccc1)c1ccc(OCCN2CCOCC2)cc1 | ? | – | – | – | – | –
CCCn1nnc(NC(=O)c2ccc(-c3cccc(Cl)c3)o2)n1 | – | – | – | ? | – | ?
COc1ccc(C(=O)COC(=O)COc2cccc3c2OC(C)(C)C3)c(OC)c1 | – | – | – | · | – | –
S=C1SCN(Cc2cccnc2)CN1Cc1cccnc1 | 3.2µM | – | – | · | – | ?
COc1ccccc1CNc1nc(Nc2ccc(C)cc2C)c2sccc2n1 | 10µM | – | – | – | · | –
Cc1nc(CN2CCN(C(=O)NC(C)c3ccccn3)CC2)cs1 (centres undefined) | · | – | · | · | · | ·
CCCCc1ccc(NC(=O)c2ccc(=O)n(Cc3cccc(C)c3)c2)cc1 | 7.1µM | – | – | – | · | –
SMILES | GLP-1R inv ag | LDHA block | GLP-1R agonist | ClpP mod | p53 reactivation | HEK293 tox
COc1ccc(Br)cc1S(=O)(=O)Nc1cc(-c2cn3ccccc3n2)ccc1C | ? | – | · | 18µM | · | –
CCn1c(SCc2cc(=O)n3[nH]cc(C#N)c3n2)nnc1-c1ccc(Cl)cc1 | · | – | · | · | · | ·
CC(C)CC(=O)NC(NC(=S)Nc1cccc2cccnc12)C(Cl)(Cl)Cl (centres undefined) | 7.9µM | – | – | – | – | –
COCc1cc(=O)[nH]c2cc(NC(=O)C3CC3)c(C)cc12 | – | – | – | 20µM | – | –
NC1(C(=O)O)CCOCC1 | · | – | · | · | · | ·
CNC(=O)c1cc2cc(OC)ccc2oc1=O | – | – | – | 28µM | – | –
COc1ccc(C(=O)Nc2ccc3c(c2)OCCO3)cc1 | 13µM | – | – | – | · | –
CN(C)CCNC(=O)c1cc2c(s1)-c1ccc(Cl)cc1SC2 | 13µM | – | – | – | – | ?
O=C(CNC(=O)c1ccc(F)cc1)c1ccc(Cl)cc1 | ? | – | – | · | – | –
CC(C)CCNC(=O)C1(C)CCN1Cc1ccc2ccccc2c1 (centres undefined) | 10µM | – | – | – | · | –
Cn1cccc1/C=N\NC(=O)C1COc2ccccc2O1 (centres undefined) | – | – | – | – | – | –
CC(OC(=O)c1ccc(O)cc1)C(=O)Nc1ccc2c(c1)OCO2 (centres undefined) | · | – | · | · | · | ·
Cc1c(OCc2ccc(C(=O)O)o2)ccc2c3c(c(=O)oc12)CCC3 | – | – | – | 3.2µM | – | –
CCCSc1ncc(Cl)c(C(=O)Nc2ccccc2C(F)(F)F)n1 | · | – | · | · | · | ·
CC(C)C(C=Cc1ccccc1)=NNS(=O)(=O)c1ccccc1 | ? | – | – | – | · | –
O=C(c1ccc(S(=O)(=O)Nc2cccc(C(F)(F)F)c2)cc1)N1CCN(c2ccccc2O)CC1 | 10µM | – | – | – | – | –
CCOC(=O)C1CN(S(=O)(=O)c2ccccc2)CCN1S(=O)(=O)c1ccccc1 (centres undefined) | – | – | – | – | – | –
O=C(NCC1CCCN(C(=O)c2cscn2)C1)c1ccccc1Cl (centres undefined) | – | – | – | · | – | –
CNC(=O)C(=O)NCC1OCCN1S(=O)(=O)c1ccc(C)cc1 (centres undefined) | – | – | – | – | – | –
O=C1NCC(O)=C1C=NCCO | – | – | – | – | – | –
CCc1nn(CCCC(=O)N2CCN(c3cccc(C)c3C)CC2)c(=O)c2cc3occc3n12 | 11µM | – | – | – | – | –
Cc1ccc2nc(-c3ccncc3)cc(-c3ccccc3)c2c1 | – | – | – | ? | – | –
CCOc1ccc(CN2CCN(Cc3cc4c(cc3Cl)OCO4)CC2CCO)cc1 (centres undefined) | 7.9µM | – | – | · | – | –
CCNC(=S)N/N=C/c1cccc(F)c1 | · | – | · | · | · | ·
